From the supplement of paper PMC3334620
Whole data set: some 33,000 sequences, median “E-score (-0.5 to 0.5)” near -0.011, cut for the highest 2% near 0.28. The list comes from a sample in which the highest values are over-represented; it also holds similar and randomly drawn sequences.

Target: T1, Gcr1 (UniProt P07261)
T1 sequence: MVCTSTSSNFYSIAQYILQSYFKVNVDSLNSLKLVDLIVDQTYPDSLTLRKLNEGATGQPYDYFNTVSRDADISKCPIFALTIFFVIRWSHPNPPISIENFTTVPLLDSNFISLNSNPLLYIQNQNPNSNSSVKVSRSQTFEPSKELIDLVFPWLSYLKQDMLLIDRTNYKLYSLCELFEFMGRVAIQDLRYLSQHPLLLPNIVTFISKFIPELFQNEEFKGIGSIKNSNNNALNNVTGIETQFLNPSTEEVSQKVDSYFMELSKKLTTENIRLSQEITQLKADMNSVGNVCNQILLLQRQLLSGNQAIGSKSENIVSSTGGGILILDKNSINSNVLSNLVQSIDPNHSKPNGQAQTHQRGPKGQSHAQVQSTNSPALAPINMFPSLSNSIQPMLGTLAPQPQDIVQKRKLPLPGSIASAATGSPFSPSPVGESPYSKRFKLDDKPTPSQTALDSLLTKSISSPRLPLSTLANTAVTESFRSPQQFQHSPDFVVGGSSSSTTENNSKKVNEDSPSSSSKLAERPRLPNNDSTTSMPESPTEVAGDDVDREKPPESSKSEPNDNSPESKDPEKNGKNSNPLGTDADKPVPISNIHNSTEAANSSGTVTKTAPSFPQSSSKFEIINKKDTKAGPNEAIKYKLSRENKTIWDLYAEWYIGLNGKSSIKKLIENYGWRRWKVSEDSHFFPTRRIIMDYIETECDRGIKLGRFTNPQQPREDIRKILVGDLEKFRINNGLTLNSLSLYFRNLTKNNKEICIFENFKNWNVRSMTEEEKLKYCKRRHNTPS
Assay: PBM E-score (8-mer binding enrichment) (E-score (-0.5 to 0.5)); higher = stronger / more preferred TF binding
Conditions: protein concentration: 100 nM; construct: GST-full length
How it was run: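 Universal all-10-mer Agilent arrays, double-stranded by primer extension on fresh or once-stripped slides, were probed with about 100-200 nM GST-tagged yeast transcription factors made by PURExpress. Fluorescent anti-GST detected bound protein, and masliner normalised the scans. E-scores from the Universal PBM Analysis Suite were given to each ungapped eight-base word pooled with its reverse complement.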

| Sequence | PBM E-score |
| --- | --- |
| ACTTCTTA | 0.104 |
| GTCAAAAA | 0.144 |
| AGACGAAG | 0.335 |
| AGCCAGAA | 0.13 |
| ATAGGATG | 0.333 |
| GGAATTCC | 0.426 |
| AAGGTGCA | -0.0118 |
| GCACTTCC | 0.168 |
| ATAAAGGG | 0.123 |
| GGACTCCA | 0.345 |
| ACTTCCTA | 0.245 |
| CAAGCCCC | -0.18 |
| CAGCACCA | 0.277 |
| GAGGAAGA | 0.171 |
| GACCACTA | 0.179 |
| GGTGCTGA | 0.335 |
| TGACTCCA | 0.0388 |
| CTGGTTGC | 0.288 |
| GGCACCCA | 0.381 |
| AATTGTTA | 0.116 |
| GGTTCCAA | 0.391 |
| GTAAAGAC | -0.129 |
| AAAAATTC | 0.0187 |
| CTCCACTA | 0.215 |
| CTACGAAG | 0.0785 |

| Sequence | PBM E-score |
| --- | --- |
| ATACTAGA | 0.0992 |
| ATTAGACG | 0.295 |
| GCGGCACC | 0.324 |
| ATTCAGGG | 0.123 |
| ATAAGCTG | 0.15 |
| AGCGCCCA | 0.183 |
| AGGCATCG | 0.0175 |
| ACCAACCT | -0.0617 |
| CCAGCCGC | -0.0253 |
| ACGCTGCG | 0.086 |
| AGCGCCGA | 0.0415 |
| TCTGCAGA | -0.194 |
| CTGGTTCA | -0.192 |
| TAGCCTGA | -0.232 |
| CGGGATCA | 0.245 |
| AGTGGACG | 0.315 |
| ATTAAAAA | 0.332 |
| AACCCGGG | 0.0515 |
| AGAATTCC | 0.164 |
| AATTGTCT | -0.147 |
| GCGGGAGA | -0.277 |
| AAAAGTAG | 0.295 |
| TGGACAAA | 0.0886 |
| AGTGTCAG | -0.142 |
| AGTGCCCA | 0.0254 |

| Sequence | PBM E-score |
| --- | --- |
| CGTGAGGC | -0.0867 |
| AGCGTCCT | 0.426 |
| GGGCACGA | 0.0341 |
| ACGCATCG | -0.00937 |
| AAACAAGG | 0.16 |
| ATAGGATA | -0.0284 |
| CGACTCCA | 0.0419 |
| CCCCGCCC | 0.338 |
| CAGCACCC | 0.277 |
| AATAGAGG | 0.297 |
| CGCATCCC | 0.319 |
| CCATAGGC | -0.00913 |
| AGTGGAAT | 0.39 |
| CCTGGGCA | -0.022 |
| AAGCGTCA | -0.0114 |
| GAAGCTTA | 0.136 |
| CAGATTCC | 0.388 |
| AAAGAGAA | 0.022 |
| TTAACCAA | -0.0373 |
| TAACCTGA | -0.2 |
| GAATTTCC | 0.082 |
| AAGGGGTC | -0.19 |
| CGGCACCA | 0.245 |
| AGGAGTCA | -0.0283 |
| GCTAGCCA | -0.232 |

| Sequence | PBM E-score |
| --- | --- |
| ATTCAGGA | 0.282 |
| CGTATGAC | 0.0685 |
| ATACGTAT | 0.284 |
| GACAAGAC | 0.0539 |
| ATCCTTAC | 0.0414 |
| GGGGACCC | 0.291 |
| CAGGCCGA | -0.0271 |
| TCCTATAA | 0.334 |
| AACTGTAC | -0.166 |
| CTCGGCGC | 0.159 |
| CGGGTCTA | 0.0247 |
| AACGTCCC | -0.159 |
| GCAGAGTA | -0.0213 |
| GCATCCAC | 0.452 |
| ACGCTGAT | -0.0742 |
| ATGATTTC | -0.142 |
| CGAACCTA | -0.117 |
| CTTCCAGA | 0.341 |
| AACCTGTA | 0.211 |
| CGGCTCCA | 0.0712 |
| CTGGTCAA | 0.0775 |
| ATGTACAC | 0.00539 |
| GCAAACTA | 0.0887 |
| GGGGGAGA | -0.233 |
| TGCTGCCA | -0.0494 |

| Sequence | PBM E-score |
| --- | --- |
| CGATGCCC | 0.0343 |
| GCAAAGAA | 0.00261 |
| AAGCTTCC | 0.353 |
| GCCTACTA | 0.00583 |
| CGAACCAA | -0.0751 |
| CGAGCTTC | 0.371 |
| AGGGCAGG | -0.173 |
| AAGAAATT | 0.0237 |
| AAAATCCG | 0.111 |
| ACCGCCAT | -0.181 |
| ACGCGTCC | 0.292 |
| ATTAGGCA | 0.00576 |
| ACCGACGC | -0.0878 |
| GCTCGAGC | 0.321 |
| GCTGGACA | -0.0923 |
| ATCCCCCG | 0.175 |
| ACCTGTAG | 0.135 |
| GTTTATAA | 0.129 |
| GGAACCCA | 0.394 |
| ACGTCAGA | -0.0561 |
| GCCTGTAA | 0.109 |
| AATTAGGC | 0.327 |
| CGCCGACG | 0.0121 |
| ATTGTGAG | -0.17 |
| AGGAACCG | 0.139 |

| Sequence | PBM E-score |
| --- | --- |
| AGGCACCC | 0.284 |
| ACACCCAC | 0.0847 |
| ATGCAAAC | 0.115 |
| CAGGAACG | 0.118 |
| CTGGAAAA | -0.00671 |
| AATGGACG | 0.143 |
| TATAAGGA | 0.124 |
| ACAGATAG | -0.00305 |
| AGGGAACC | 0.203 |
| AGCCCCCG | -0.0643 |
| ACGCATCT | 0.151 |
| ATACCAAC | -0.00844 |
| AGGGATCG | -0.151 |
| AAATGGGA | 0.194 |
| AATACAAT | -0.0331 |
| CGGATTCA | -0.0182 |
| ACGGGAAG | 0.112 |
| CAGATAGG | 0.0828 |
| CCAGGTAA | -0.0543 |
| CATGGTGC | 0.0809 |
| ATACTGCA | 0.0345 |
| AGAGGAAG | 0.385 |
| CAGATGCC | 0.217 |
| GAATGCTA | -0.121 |
| AAAAGAGC | -0.0507 |

| Sequence | PBM E-score |
| --- | --- |
| GAGTCCCC | -0.0421 |
| AACATGTG | 0.141 |
| GGGTGGAA | -0.113 |
| AGATCCCA | 0.265 |
| TTCCAGAA | 0.287 |
| CCGGTTCG | -0.0186 |
| ATTTGTCC | -0.109 |
| ATAGTGGC | 0.32 |
| AAGAAGCA | 0.165 |
| ATACTGGA | 0.373 |
| CAGCCCTC | -0.0883 |
| CGACGAAG | -0.219 |
| CATAGGAA | 0.134 |
| CCTGATCC | 0.0357 |
| AAGTGGTC | 0.0307 |
| GTCAAGGA | 0.0238 |
| ATCCAAAG | 0.189 |
| ATAGTGGA | 0.376 |
| ACATGTGA | -0.0765 |
| AGGCGTGA | -0.191 |
| CGGGACCC | 0.306 |
| GCTTCCAA | 0.443 |
